In PubChem BioAssay (NCI) one finds growth inhibition data, which are given here for 40 molecules.

About 79,000 compounds went through this panel and 15% of them were active in at least one assay; those are over-represented in the sample as a whole. Values without a mark were called inactive. The source made the active and inactive calls. Cut-off read from the data, not from the text of the source: active = growth inhibition above about 70%; inactive = the rest. Where a SMILES comes first, the peptide text is derived from it. The star is where a group is joined. Fmoc = O=C(OCC1c2ccccc2-c2ccccc21)*; OBn = c1ccc(CO*)cc1; tBu = CC(C)(C)*

The nature of one experiment: NCI Yeast Anticancer Drug Screen. Data for the rad50 strain (AID 155).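 Note: 0% = growth of vehicle-only cultures of the same strain.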 The conditions noted are these: S. cerevisiae rad50 strain growth inhibition; at 50.0 µM; active compounds read high. The gist of the method: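 Compounds were tested on a yeast strain with an engineered DNA damage repair alteration; the reported value is growth inhibition normalised to vehicle treatment.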
On to `COc1ccc(C2C(C)C(=O)C(C)C(c3ccc(OC)cc3)N2N=O)cc1` (stereo not given), for which the growth inhibition was 3.15%.
Regarding `CCOC(=O)CCCCCC(C(=O)OCC)c1nc2ccccc2[nH]c1=O` (stereo not given), the growth inhibition was -14.4%.
`COc1cc2c(cc1O)C1Cc3cc(O)c(OC)cc3C(C2)N1C` (stereo not given): the growth inhibition was -29.8%.
Turning to `N#C/C(=C\c1ccccc1Br)C(=O)c1ccccc1`, the growth inhibition was 15.2%.
The same measure, in the same setting: with `OC1C2CC3C(C2)C13` (stereo not given) the figure was -25.6%; with `NC1=NS(=O)(=O)Nc2nc(-c3ccc([N+](=O)[O-])o3)[nH]c21`, 50.5%.
For the molecule `CC(=O)OC1(C#N)CCCCC1`, the growth inhibition was 5.7%.
As for `Clc1cccc(C=NC23CC4CC(CC(C4)C2)C3)c1Cl`, the growth inhibition was -20.2%.
Same read-out and setting: the result for `NC(N)=Nc1nc2ccc(Cl)cc2[nH]1` reads 29.2%.
Take `O=C1c2cc(Cl)ccc2NC(O)c2cccn21` (stereo not given): the growth inhibition was 3.45%.
Same read-out and setting: with `CCCCCCCCCCCCCCCC(=O)OCC1OC(OC(=O)CCCCCCCCCCCCCCC)C(OC(=O)CCCCCCCCCCCCCCC)C(OC(=O)CCCCCCCCCCCCCCC)C1OC(=O)CCCCCCCCCCCCCCC` (stereo not given) the figure was -19.8%.
`CN(C)C(=S)/N=c1\ss/c(=N\C(=S)N(C)C)n1-c1ccc2c(c1)OCO2`: the growth inhibition was -16.1%.
`O=C1C=C(Nc2ccc(Cl)cc2C(=O)c2ccccc2)c2ccccc2C1=O`: the growth inhibition was 3%.
With `CC[n+]1c(/C=C\N(C(C)=O)c2ccccc2)oc2ccccc21`, the growth inhibition is -20.6%.
On to `CCN(CC)C(=O)CS(=O)(=O)c1ccc(N)cc1`, for which the growth inhibition is 3.55%.
Same read-out and setting: with `CCC1(COC(NC(=O)c2ccccc2)(C(F)(F)F)C(F)(F)F)COC1` the figure was -14.2%; with `NC(=O)CCC(NS(=O)(=O)c1ccc(NC(=O)c2ccccc2)cc1)C(=O)O` (stereo not given), 4%; with `COc1ccc(NC(=O)C2C(=O)N(c3ccc(OC)cc3)C(=O)/C2=N\N)cc1` (stereo not given), 11.6%.
`CC(C)NC(=O)c1ccc(CBr)cc1`: the growth inhibition is 0.8%.
For the molecule `O=C1CCC(=O)N1c1ccc([I+]c2ccc(N3C(=O)CCC3=O)cc2)cc1`, the growth inhibition is 32.5%.
Regarding `CC1(C)OC2COC(CN(N=O)C(N)=O)C2O1` (stereo not given), the growth inhibition is 15.2%.
Turning to `N#CCCN(C1=NN(C(=O)CC(=O)Nc2cccc(Cl)c2)C(c2ccccc2)C1)c1ccccc1Cl` (stereo not given), the growth inhibition is 8.2%.
Regarding `CC(c1ccccc1)C(C)(C#N)c1ccccc1` (stereo not given), the growth inhibition was 2.8%.
With `CCOc1cc2c(cc1O)CC[C@@H]1[C@@H]2CC[C@]2(C)C(N)CC[C@@H]12` (stereo not given in full), the growth inhibition is -0.95%.
As to `CCCCCCC(C(=O)OCC)(C(=O)OCC)c1ccccc1`, the growth inhibition is -10.8%.
Same read-out and setting: the result for `O=S(=O)(c1ccc(I)cc1)c1ccc(I)cc1` reads 22.6%; that for `c1ccc(Cc2[nH]nc(-c3n[nH]c(Cc4ccccc4)c3-c3ccccc3)c2-c2ccccc2)cc1`, -28.8%.
With `FC1C2=C(SC1(F)F)C1CCC2C1` (stereo not given), the growth inhibition is 4.9%.
`CCCCCCP(=O)(CCCC)CCCC`: the growth inhibition was 38.1%.
Regarding `CNC(=O)Nc1[nH]c(=O)ncc1Cl`, the growth inhibition is 6.45%.
Same read-out and setting: with `Cc1cc(=O)c2c3c(ccc2[nH]1)Oc1ccccc1O3` the figure was 7.9%; with `COC(=O)c1cc(C(C)O)nc2ccccc12` (stereo not given), 4.95%.
For the molecule `CC(OC(C)(C)C)C(NC(=O)OCC1c2ccccc2-c2ccccc21)C(=O)NC(Cc1ccccc1)C(=O)OCc1ccccc1` (stereo not given) (Fmoc-Thr(tBu)-Phe-OBn; configuration not given here), the growth inhibition is -32.2%.
With `CCOC(=O)c1cnc(=S)n(CCC(C)C)c1N`, the growth inhibition is -11.2%.
`CC(=O)Nc1ccc(N=Nc2c(C)nn(C(=N)N)c2C)cc1`: the growth inhibition was -5.45%.
The same measure, in the same setting: with `O=C1NC(c2ccco2)N2C(=O)NC(c3ccco3)N12` (stereo not given) the figure was 15.2%; with `COc1cc(-c2c3c(cc4c2OCO4)CC(O)C(C(=O)O)C3)cc(OC)c1OC` (stereo not given), 40.9%.
On to `OC(CBr)(c1ccccc1)c1ccccc1`, for which the growth inhibition is 13.5%.
`CC(C)C1N=C(N)N=C(N)N1c1ccc(Cl)c(Cl)c1` (stereo not given): the growth inhibition is 17.4%.
In the case of `CC(=O)/C(=C\I)c1ccccc1`, the growth inhibition was 87.8% (active).

The nature of the next experiment: NCI Yeast Anticancer Drug Screen. Data for the mec2-1 strain (AID 157). The conditions noted are these: S. cerevisiae mec2-1 strain, at 50.0 µM, active compounds read high. The gist of the method: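 Compounds were applied to mec2-1 yeast cells. Their growth was then compared with that of vehicle-treated cultures to give growth inhibition.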
`COc1ccc(C2C(C)C(=O)C(C)C(c3ccc(OC)cc3)N2N=O)cc1` (stereo not given): the growth inhibition is 6.4%.
The same measure, in the same setting: with `CCOC(=O)CCCCCC(C(=O)OCC)c1nc2ccccc2[nH]c1=O` (stereo not given) the figure was 0.4%; with `COc1cc2c(cc1O)C1Cc3cc(O)c(OC)cc3C(C2)N1C` (stereo not given), -12.7%; with `N#C/C(=C\c1ccccc1Br)C(=O)c1ccccc1`, 6.15%.
The same measure, in the same setting: with `OC1C2CC3C(C2)C13` (stereo not given) the figure was -12.6%; with `NC1=NS(=O)(=O)Nc2nc(-c3ccc([N+](=O)[O-])o3)[nH]c21`, -8.6%.
Regarding `CC(=O)OC1(C#N)CCCCC1`, the growth inhibition was -2.3%.
`Clc1cccc(C=NC23CC4CC(CC(C4)C2)C3)c1Cl`: the growth inhibition was -36.5%.
As to `NC(N)=Nc1nc2ccc(Cl)cc2[nH]1`, the growth inhibition was 1%.
Regarding `O=C1c2cc(Cl)ccc2NC(O)c2cccn21` (stereo not given), the growth inhibition is 1.8%.
In the case of `CCCCCCCCCCCCCCCC(=O)OCC1OC(OC(=O)CCCCCCCCCCCCCCC)C(OC(=O)CCCCCCCCCCCCCCC)C(OC(=O)CCCCCCCCCCCCCCC)C1OC(=O)CCCCCCCCCCCCCCC` (stereo not given), the growth inhibition was -25.8%.
Turning to `CN(C)C(=S)/N=c1\ss/c(=N\C(=S)N(C)C)n1-c1ccc2c(c1)OCO2`, the growth inhibition is -4.1%.
On the same count and under the same terms, the result for `O=C1C=C(Nc2ccc(Cl)cc2C(=O)c2ccccc2)c2ccccc2C1=O` reads -11.7%; that for `CC[n+]1c(/C=C\N(C(C)=O)c2ccccc2)oc2ccccc21`, -25.3%.
Same read-out and setting: the result for `CCN(CC)C(=O)CS(=O)(=O)c1ccc(N)cc1` reads -8.5%.
As to `CCC1(COC(NC(=O)c2ccccc2)(C(F)(F)F)C(F)(F)F)COC1`, the growth inhibition is -1.9%.
On the same count and under the same terms, the result for `NC(=O)CCC(NS(=O)(=O)c1ccc(NC(=O)c2ccccc2)cc1)C(=O)O` (stereo not given) reads -4.1%; that for `COc1ccc(NC(=O)C2C(=O)N(c3ccc(OC)cc3)C(=O)/C2=N\N)cc1` (stereo not given), -19.4%.
On to `CC(C)NC(=O)c1ccc(CBr)cc1`, for which the growth inhibition was 9.05%.
Turning to `O=C1CCC(=O)N1c1ccc([I+]c2ccc(N3C(=O)CCC3=O)cc2)cc1`, the growth inhibition was 6.65%.
Consider `CC1(C)OC2COC(CN(N=O)C(N)=O)C2O1` (stereo not given), for which the growth inhibition was -15.7%.
With `N#CCCN(C1=NN(C(=O)CC(=O)Nc2cccc(Cl)c2)C(c2ccccc2)C1)c1ccccc1Cl` (stereo not given), the growth inhibition was -28.8%.
Turning to `CC(c1ccccc1)C(C)(C#N)c1ccccc1` (stereo not given), the growth inhibition was 23.1%.
As to `CCOc1cc2c(cc1O)CC[C@@H]1[C@@H]2CC[C@]2(C)C(N)CC[C@@H]12` (stereo not given in full), the growth inhibition was 5.85%.
On to `CCCCCCC(C(=O)OCC)(C(=O)OCC)c1ccccc1`, for which the growth inhibition is -16.1%.
Consider `O=S(=O)(c1ccc(I)cc1)c1ccc(I)cc1`, for which the growth inhibition was 0.1%.
For the molecule `c1ccc(Cc2[nH]nc(-c3n[nH]c(Cc4ccccc4)c3-c3ccccc3)c2-c2ccccc2)cc1`, the growth inhibition was 18.1%.
For `FC1C2=C(SC1(F)F)C1CCC2C1` (stereo not given), the growth inhibition was -2.2%.
`CCCCCCP(=O)(CCCC)CCCC`: the growth inhibition is 11.9%.
Turning to `CNC(=O)Nc1[nH]c(=O)ncc1Cl`, the growth inhibition was -0.35%.
Still for that read-out and setting: the result for `Cc1cc(=O)c2c3c(ccc2[nH]1)Oc1ccccc1O3` reads 5.95%; that for `COC(=O)c1cc(C(C)O)nc2ccccc12` (stereo not given), 3.95%; that for `CC(OC(C)(C)C)C(NC(=O)OCC1c2ccccc2-c2ccccc21)C(=O)NC(Cc1ccccc1)C(=O)OCc1ccccc1` (stereo not given) (Fmoc-Thr(tBu)-Phe-OBn; configuration not given here), -7.7%.
For the molecule `CCOC(=O)c1cnc(=S)n(CCC(C)C)c1N`, the growth inhibition was 8.25%.
Take `CC(=O)Nc1ccc(N=Nc2c(C)nn(C(=N)N)c2C)cc1`: the growth inhibition was -8.55%.
Take `O=C1NC(c2ccco2)N2C(=O)NC(c3ccco3)N12` (stereo not given): the growth inhibition is 21.5%.
For `COc1cc(-c2c3c(cc4c2OCO4)CC(O)C(C(=O)O)C3)cc(OC)c1OC` (stereo not given), the growth inhibition is -2.6%.
Regarding `OC(CBr)(c1ccccc1)c1ccccc1`, the growth inhibition is 23.4%.
In the case of `CC(C)C1N=C(N)N=C(N)N1c1ccc(Cl)c(Cl)c1` (stereo not given), the growth inhibition is 10.1%.
With `CC(=O)/C(=C\I)c1ccccc1`, the growth inhibition was 91.8% (active).
